Measured values taken from publication PMC3218832.

Columns and labels:
Experiment in all cases: protein binding microarray; high values mean tight binding
Settings in all cases: dsDNA, one strand shown
RELARELA (p65 homodimer) = RELARELA (p65 homodimer) (Homo sapiens, UniProt Q04206 1-307)
p50p50 homodimer = p50p50 homodimer (Homo sapiens, UniProt P19838 7-356)
p52p52 homodimer = target: T1, p52p52 homodimer (Homo sapiens, UniProt Q00653 4-332)
T1 sequence: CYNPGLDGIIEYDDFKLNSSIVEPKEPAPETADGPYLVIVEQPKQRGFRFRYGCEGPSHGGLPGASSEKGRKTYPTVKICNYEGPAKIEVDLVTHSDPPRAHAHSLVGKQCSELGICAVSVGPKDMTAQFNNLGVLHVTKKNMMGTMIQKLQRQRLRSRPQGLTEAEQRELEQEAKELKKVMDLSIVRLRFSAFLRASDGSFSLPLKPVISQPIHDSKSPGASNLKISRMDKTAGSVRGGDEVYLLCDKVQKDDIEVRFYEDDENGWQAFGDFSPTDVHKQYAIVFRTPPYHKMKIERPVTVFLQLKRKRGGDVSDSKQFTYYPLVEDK

[1] = target: RELA (p65) subunit of heterodimer;p50 subunit (Homo sapiens;Homo sapiens, UniProt Q04206;P19838 1-307;7-356)
Sequence of RELA (p65) subunit of heterodimer;p50 subunit (Q04206 1-307, chain 1 of 2): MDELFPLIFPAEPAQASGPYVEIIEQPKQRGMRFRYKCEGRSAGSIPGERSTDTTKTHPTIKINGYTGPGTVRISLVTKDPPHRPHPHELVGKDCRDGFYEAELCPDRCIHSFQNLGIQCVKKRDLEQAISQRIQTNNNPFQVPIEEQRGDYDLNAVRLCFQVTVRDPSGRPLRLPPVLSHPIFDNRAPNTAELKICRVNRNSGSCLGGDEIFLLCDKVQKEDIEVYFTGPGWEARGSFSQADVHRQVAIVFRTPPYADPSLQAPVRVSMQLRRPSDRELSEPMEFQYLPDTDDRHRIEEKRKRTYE
Sequence of RELA (p65) subunit of heterodimer;p50 subunit (P19838 7-356, chain 2 of 2): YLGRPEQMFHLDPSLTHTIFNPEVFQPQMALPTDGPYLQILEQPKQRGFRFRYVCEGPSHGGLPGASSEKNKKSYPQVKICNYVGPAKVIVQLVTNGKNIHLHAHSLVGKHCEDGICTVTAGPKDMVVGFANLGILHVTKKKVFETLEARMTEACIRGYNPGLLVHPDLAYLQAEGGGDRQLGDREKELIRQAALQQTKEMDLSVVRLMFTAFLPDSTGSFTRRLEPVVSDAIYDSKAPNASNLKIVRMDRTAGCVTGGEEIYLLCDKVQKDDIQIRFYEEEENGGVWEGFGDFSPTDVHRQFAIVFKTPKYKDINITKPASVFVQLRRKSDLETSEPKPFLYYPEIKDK

[2] = target: RELA (p65) subunit of heterodimer;p52 subunit (Homo sapiens;Homo sapiens, UniProt Q04206;Q00653 1-307;4-332)
RELB subunit;p50 subunit = RELB subunit;p50 subunit (Homo sapiens;Homo sapiens, UniProt Q01201;P19838 120-401;7-356)
RELB subunit;p52 subunit = target: T2, RELB subunit;p52 subunit (Homo sapiens;Homo sapiens, UniProt Q01201;Q00653 120-401;4-332)
T2 sequence 1: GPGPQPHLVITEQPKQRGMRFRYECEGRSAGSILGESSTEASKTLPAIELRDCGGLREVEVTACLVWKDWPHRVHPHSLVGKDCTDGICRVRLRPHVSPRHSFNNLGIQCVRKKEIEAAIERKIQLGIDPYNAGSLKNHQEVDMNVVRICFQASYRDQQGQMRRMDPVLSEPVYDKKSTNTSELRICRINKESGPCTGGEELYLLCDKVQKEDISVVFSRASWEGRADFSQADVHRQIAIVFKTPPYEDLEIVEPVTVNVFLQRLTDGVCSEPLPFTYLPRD
T2 sequence 2: T1 sequence

[3] = target: C-Rel subunit;p50 subunit (Homo sapiens;Homo sapiens, UniProt Q04864;P19838 1-285;7-356)
[4] = target: T3, C-Rel subunit;p52 subunit (Homo sapiens;Homo sapiens, UniProt Q04864;Q00653 1-285;4-332)
T3 sequence 1: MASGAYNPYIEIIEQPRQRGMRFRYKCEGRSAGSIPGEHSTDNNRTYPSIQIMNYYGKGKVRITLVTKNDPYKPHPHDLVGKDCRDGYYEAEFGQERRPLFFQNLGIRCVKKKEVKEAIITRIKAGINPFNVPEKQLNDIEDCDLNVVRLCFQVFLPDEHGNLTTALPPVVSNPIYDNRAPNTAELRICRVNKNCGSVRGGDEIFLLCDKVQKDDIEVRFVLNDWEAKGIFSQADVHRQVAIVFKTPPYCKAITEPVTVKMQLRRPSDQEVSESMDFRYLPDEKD
T3 sequence 2: T1 sequence

Sequence of p50p50 homodimer (P19838 7-356): as the sequence (P19838 7-356, chain 2 of 2) above
Sequence of RELARELA (p65 homodimer) (Q04206 1-307): as the sequence (Q04206 1-307, chain 1 of 2) above

Row | Sequence | binding signal (RELARELA (p65 homodimer)) [z-score] | binding signal (p50p50 homodimer) [z-score] | binding signal (p52p52 homodimer) [z-score] | binding signal [1] [z-score] | binding signal [2] [z-score] | binding signal (RELB subunit;p50 subunit) [z-score] | binding signal (RELB subunit;p52 subunit) [z-score] | binding signal [3] [z-score] | binding signal [4] [z-score]
1 | GAGTTCTTCCT | -0.0672 | -1.52 | -0.678 | -0.535 | -0.734 | -0.845 | -0.72 | -0.764 | -0.548
2 | AGATAGATCCT | -0.82 | -1.87 | -0.716 | -1.06 | -1.23 | -1.03 | -0.915 | -1.64 | -0.98
3 | CAAGAACCCCC | -0.244 | 1.28 | 1.21 | 1.6 | 1.28 | 1.46 | 1.32 | 1.04 | 0.879
4 | CAGTTACCCCC | 0.379 | 1.11 | 0.638 | 0.953 | 0.838 | 1.01 | 1.4 | 1.01 | 0.788
5 | CAGTAAATCCT | -0.441 | -1.23 | -0.605 | -0.903 | -0.822 | -0.822 | -0.598 | -1.01 | -0.81
6 | GAAAGACCCCC | -0.269 | 0.985 | 0.754 | 1.12 | 1.17 | 0.92 | 1.03 | 0.485 | 0.846
7 | CGGGTATCCCC | 1.9 | 0.854 | 2.48 | 1.84 | 2.01 | 0.893 | 1.59 | 1.64 | 2.53
8 | GGGGTGTTCCT | 1.06 | 0.337 | 0.617 | 0.455 | 0.487 | 0.00295 | 0.472 | 0.537 | 0.791
9 | GAGATATCCCC | 0.294 | 1.12 | 1.16 | 1.33 | 1.3 | 1.08 | 0.95 | 0.698 | 0.964
10 | GAGAGGGTCCC | -0.00134 | -0.361 | -0.132 | -0.312 | -0.187 | -0.0754 | -0.109 | -0.406 | -0.351
11 | AAGAACACCCC | -0.22 | 0.317 | 0.0847 | 0.107 | 0.232 | 0.176 | 0.504 | 0.232 | 0.274
12 | CAATGACCCCC | -0.602 | 0.342 | 0.0634 | 0.0857 | 0.113 | 0.27 | 0.286 | -0.0621 | -0.0557
13 | GAGGAATCCCT | 0.176 | 0.599 | 0.671 | 0.612 | 0.532 | 0.403 | 0.517 | 0.573 | 0.416
14 | AGATACATCCC | -0.0343 | -0.79 | -0.47 | -0.557 | -0.673 | -0.73 | -0.746 | -0.981 | -0.677
15 | GAGAGGACCCC | -0.845 | -0.858 | -0.455 | -0.636 | -0.537 | -0.461 | -0.392 | -0.607 | -0.571
16 | CAATTCGTCCC | 0.717 | 0.108 | 0.533 | -0.0179 | 0.123 | 0.362 | 0.547 | 0.479 | 0.00577
17 | GAGAGCGCCCT | -0.857 | -1.91 | -0.661 | -0.903 | -1.01 | -1 | -0.95 | -1.31 | -0.822
18 | AGAAAACTCCC | 1.36 | 1.03 | 0.9 | 1.14 | 0.979 | 1.35 | 0.74 | 0.654 | 0.947
19 | GGGTTCGTCCC | 0.22 | 0.238 | 1.59 | 0.186 | 1.09 | 0.251 | 0.438 | 0.489 | 0.747
20 | CAAAATATCCC | 0.764 | 0.4 | 0.253 | 0.376 | 0.346 | 0.128 | 0.342 | 0.0335 | 0.411
21 | GAGATACCCCT | -0.299 | 0.87 | 0.576 | 0.915 | 1.1 | 0.817 | 1.63 | 0.434 | 0.859
22 | GAAGAAATCCC | 1.23 | 0.872 | 0.93 | 0.96 | 0.759 | 0.876 | 0.618 | 0.892 | 0.641
23 | AAAAGCACCCC | -0.281 | 0.833 | 0.946 | 0.86 | 1.12 | 0.711 | 0.952 | 0.423 | 0.69
24 | AGATGGTTCCT | -0.148 | -2.29 | -0.605 | -0.843 | -0.727 | -0.879 | -0.835 | -1.36 | -0.824
25 | AAGTAGACCCT | -0.746 | -0.785 | -0.531 | -0.711 | -0.775 | -0.737 | -0.709 | -1.17 | -0.772
26 | GGATGATTCCT | 0.0919 | -1.32 | -0.648 | -0.708 | -0.749 | -0.941 | -0.913 | -0.706 | -0.54
27 | CGGGAACCCCC | 2.26 | 0.986 | 2.98 | 2.47 | 2.46 | 1.67 | 2.34 | 2.01 | 2.86
28 | AAGAACCCCCT | -0.175 | 1.5 | 1.86 | 2.09 | 1.57 | 2.18 | 2.07 | 1.44 | 1.48
29 | AAATAGATCCC | -0.751 | -0.68 | -0.334 | -0.662 | -0.554 | -0.403 | -0.661 | -0.87 | -0.679
30 | AGGTAGCTCCT | -0.716 | -0.916 | -0.638 | -0.909 | -0.901 | -0.802 | -0.975 | -1.36 | -0.889
